# gsp agonist: qHTS for Agonist of gsp, the Etiologic Mutation Responsible for Fibrous Dysplasia/McCune-Albright Syndrome: qHTS; hit rate 0.13% among 340,000; Potency, µM (highest dose often 76.9 µM), inactives show at the highest dose activation (cAMP increase), actives largely listed as activators; gsp mutant cells, cAMP HTRF, 30 min; active means well fitted activation curve with a large enough effect; inconclusive means small, poorly fitted or top-dose-only effect, or another doubt; inactive means no such curve, though single readings can be large or run the other way; cell line not stated here;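 further: phosphodiesterase inhibitor Ro 20-1724 added with compounds to block cAMP breakdown; potency means the concentration at half of the fitted maximal effect; nearly all actives have a fitted effect of over 60% in size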
#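 Cells stably selected in G418 were plated at 2000/well, grown 16-24 hr, then given compounds in DMSO with the PDE inhibitor […] (300 uM solution added) for 30 min at 37C; cAMP was read by HTRF.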
# gsp antag: qHTS for Antagonists of gsp, the Etiologic Mutation Responsible for Fibrous Dysplasia/McCune-Albright Syndrome: qHTS; AID 624288, 2012; gsp-mutant cells, cAMP HTRF, 30 min; hit rate 0.4% among 340,000; Potency, µM (top dose mostly 76.9 µM), without a hit: at the highest dose activity change, negative = inhibition, usual class: inhibitors; calls by dose curve; cell line not stated here;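 further: intracellular cAMP measured with PDE inhibitor Ro 20-1724 present during compound exposure; potency means the concentration at half of the fitted maximal effect; on the % scale 0 is the no-effect control and ±100 the full control effect; nearly all actives have a fitted effect of over 65% in size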
#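 Measurement of cellular cAMP by homogeneous time-resolved fluorescence following a 30 min compound exposure at 37C. The PDE inhibitor […] was present throughout; the assay buffer was DPBS with 0.05% BSA and 0.005% Tween 20.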
# RXFP1 agonist: qHTS Assay for Agonists of the Relaxin Receptor RXFP1; Potency, µM (highest dose often 57.5 µM), for the others: at the top dose activation, hits mostly activators; HEK293T-RXFP1 cAMP TR-FRET, 30 min; response scale: percent of porcine relaxin response, buffer zero; AID 2676, 2010; Relaxin receptor 1 (Homo sapiens), Q9HBX9; hit rate 0.3% among 370,000; active means well fitted activation curve with a large enough effect; inconclusive means small, poorly fitted or top-dose-only effect; further: potency means the concentration at half of the fitted maximal effect; on the % scale 0 is the no-effect control and ±100 the full control effect; nearly all actives have a fitted effect of over 60% in size
#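 HEK293 cells stably expressing RXFP1, treated 30 min at 37C with compounds plus PDE4 inhibitor Ro 20174; cAMP measured by HTRF TR-FRET. Normalized to buffer and 29 nM porcine relaxin; EC50 by Hill fit.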
# TRPV1 agonist: HTS Assay for Compounds that Act as Agonists of the Vanilloid Receptor 1; Transient receptor potential cation channel subfamily V member 1 (Homo sapiens), Q8NER1; TRPV1-expressing cells, Fluo-8 calcium influx, agonist mode; activation, % at 8.33 µM; hit rate 0.19% among 320,000; AID 540275, 2011; in the data active means activation above about 80%; inconclusive means between about 30% and that limit; further: 0% is about no effect
# Target sequence (Q8NER1 whole entry, looked up): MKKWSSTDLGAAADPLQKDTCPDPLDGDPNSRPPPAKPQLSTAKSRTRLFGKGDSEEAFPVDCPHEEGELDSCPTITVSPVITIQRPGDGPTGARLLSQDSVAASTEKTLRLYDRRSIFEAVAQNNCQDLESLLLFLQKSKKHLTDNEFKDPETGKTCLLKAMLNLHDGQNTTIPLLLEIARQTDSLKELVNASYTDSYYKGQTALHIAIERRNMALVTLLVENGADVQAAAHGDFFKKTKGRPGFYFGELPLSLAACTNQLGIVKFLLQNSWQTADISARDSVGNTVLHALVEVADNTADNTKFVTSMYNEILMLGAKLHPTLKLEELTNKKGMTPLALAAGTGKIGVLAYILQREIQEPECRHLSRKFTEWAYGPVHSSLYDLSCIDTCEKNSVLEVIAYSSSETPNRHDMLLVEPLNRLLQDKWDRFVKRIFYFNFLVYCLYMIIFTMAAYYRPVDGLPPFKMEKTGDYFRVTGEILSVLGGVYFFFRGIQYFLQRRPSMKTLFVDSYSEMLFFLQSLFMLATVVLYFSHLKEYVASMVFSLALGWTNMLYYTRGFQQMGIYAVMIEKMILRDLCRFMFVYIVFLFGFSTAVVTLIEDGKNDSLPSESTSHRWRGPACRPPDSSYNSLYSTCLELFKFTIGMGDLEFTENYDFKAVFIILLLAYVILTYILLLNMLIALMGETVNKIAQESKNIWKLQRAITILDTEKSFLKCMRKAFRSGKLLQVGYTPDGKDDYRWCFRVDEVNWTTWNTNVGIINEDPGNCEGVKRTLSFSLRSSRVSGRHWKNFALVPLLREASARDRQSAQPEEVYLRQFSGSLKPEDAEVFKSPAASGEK
#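 Cells expressing TRPV1 were dye-loaded with Fluo-8 and read kinetically: 10 s baseline, 3 min after compound (agonist portion), then 2 min after EC20 capsaicin (allosteric enhancer portion). Calcium-bound dye fluorescence at 480/520 nm.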
# RXFP1 antag: qHTS Assay for Antagonists of the Relaxin Receptor RXFP1; hit rate 0.59% among 350,000; HEK293-RXFP1, relaxin-stimulated cAMP HTRF, 30 min; hits give low values; AID 1259400, 2018; Relaxin receptor 1 (Homo sapiens), Q9HBX9; activity change, negative = inhibition, % at 57.5 µM;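 active means activity change of -60% or lower, but not beyond a set lower limit; inconclusive means change between -60% and -40%, or beyond the set limit; inactive means change above -40%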; further: on the % scale 0 is the no-effect control and ±100 the full control effect
# TRPV1 PAM: HTS Assay for Compounds that Act as Potentiators of the Vanilloid Receptor 1; Transient receptor potential cation channel subfamily V member 1 (Homo sapiens), Q8NER1; TRPV1-expressing cells, Fluo-8 calcium influx, capsaicin EC20 potentiation; potentiation, % at 8.33 µM; hit rate 0.02% among 320,000; in the data active means potentiation above about 80%; inconclusive means between about 30% and that limit; further: 0% is about no effect
#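 Cells expressing TRPV1 were dye-loaded with Fluo-8 and read kinetically: 10 s baseline, 3 min after compound (agonist portion), then 2 min after EC20 capsaicin (allosteric enhancer portion). Calcium-bound dye fluorescence at 480/520 nm.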
# Active calls of the source: *; ? = inconclusive; . = no result given; [ ] = another dose, or the depositor's remark. Most compounds without a hit are left out; they make up all but 1.1% or so of the library.
SMILES,gsp agonist,gsp antag,RXFP1 agonist,TRPV1 agonist,RXFP1 antag,TRPV1 PAM
COC(=O)C(C)Sc1ccc2nnc(-c3ccccc3)n2n1 (stereo not given),10µM*,0.6%,25.1µM*,6.6,-0.4,-3.7
CCCNC(=O)c1nnsc1S(=O)c1ccc(Cl)cc1 (stereo not given),13.9%[15.4 µM],?,1.0%,13.4,-71.2*,-2.2
COc1cccc(-n2c(-c3ccccc3)c[nH]c2=S)c1,?,-16.9%,-1.3%,-1.3,-79.2*,16.9
COc1ccccc1C(=O)COC(=O)Cn1[nH]c(=O)c2ccccc2c1=O,-3.4%[15.4 µM],-19.0%,12.9%,-0.8,-11.1,6.9
CCc1ccc(-n2c(=O)c3ccc(C(=O)NCCc4ccccc4)cc3n(CC(N)=O)c2=O)cc1,5.0%[15.4 µM],-25.5%,-0.5%,0.2,-8.0,0.3
CCOC(=O)CC1C(=O)NCCN1C(=O)c1c(Cl)cccc1Cl (stereo not given),0.7%,10.9%,-0.6%,-0.8,-11.8,-19.2
COc1cc(C(=O)COC(=O)c2ccc([N+](=O)[O-])o2)cc(OC)c1OC,-1.8%,9.9%,.,.,0.6,.
CN(C)S(=O)(=O)c1ccc(N2CCCC2)c(C(=O)NNC(=O)COc2ccc(Cl)cc2)c1,-3.8%,4.3%,3.7%,1.4,-17.1,-0.8
Cc1ccc(Cl)cc1N1CCN(C(=O)C2CCN(c3nnc(-n4cccc4)s3)CC2)CC1,25.8%,-18.7%,1.7%,8.9,.,-1.8
CCOC(=O)Cn1c(=NC(=O)CN2C(=O)CCC2=O)sc2cc(S(N)(=O)=O)ccc21,-18.5%[15.4 µM],6.9%,3.7%,0.3,-9.5,6.9
CCN(CC)c1nc(-c2nn[nH]n2)nc(N(CC)CC)n1,?,39.8µM*,2.5%,0.2,0.1,10.6
O=C1c2cccc(O)c2C(=O)c2c(O)cccc21,.,.,6.7%,0.9,-6.4,6.0
CCOC(=O)c1cc(-c2ccc(OC)cc2)nn1-c1ccc(C(=O)O)cc1,-3.0%,35.5µM*,-3.5%,-1.3,-8.4,-9.0
Cc1cc(C)c(S(=O)(=O)c2ccccc2Cl)c(=O)[nH]1,-0.7%,6.8%,1.3%,-2.8,0.1,4.9
CCCCOc1ccc(N(CC(=O)NCCOC)C(=O)CCC(=O)Nc2ccccn2)cc1,-9.7%,31.6µM*,2.6%,-1.1,-3.2,0.3
N=C1/C(=C/c2cccs2)C(=O)N=C2SN=C(SCc3ccccc3)N12,16.5%,31.6µM*,2.4%,-1.4,-9.9,?
CCOC(=O)c1cnc2ccc(OCC)cc2c1NCc1ccccc1,23.9%,14.1µM*,7.8%,?,.,0.6
CC1CCCC(C)N1C(=O)Cn1nnc(-c2ccccc2)n1 (stereo not given),15.8µM*,3.9%,-0.2%,2.2,5.8,1.8
O=C(Nc1cccc(S(=O)(=O)N2CCCCC2)c1)c1ccc2ncsc2c1,?,?,-0.1%,84.8*,-2.8,-15.7
C#CCOc1ccccc1/C=N/NC(=O)c1ccccc1OCc1ccccc1,0.3%,12.6µM*,-0.9%,25.8,0.5,-1.2
Cc1c(C(=O)NCCc2ccc(Cl)cc2)cccc1-n1cnc2cccnc21,.,.,4.9%,.,-19.6,.
COc1cc(C2c3c(-c4ccccc4O)n[nH]c3C(=O)N2Cc2ccco2)ccc1OCC(C)C (stereo not given),.,.,2.3%,.,-67.9*,.
Cn1c(/C=C/c2ccccc2)nc2ccccc21,24.1%,-10.0%,6.3%,24.1,-4.4,-14.1
O=C(Nc1cccc(S(=O)(=O)N2CCCCC2)c1)c1ccc(Cl)nc1,-16.8%,50.1µM*,.,.,-10.1,.
Cc1c(C(=O)N(C)C)sc(NC(=O)c2cc([N+](=O)[O-])cc([N+](=O)[O-])c2)c1C#N,8.2%,39.8µM*,-0.5%,-0.2,-0.8,-0.2
SMILES,gsp agonist,gsp antag,RXFP1 agonist,TRPV1 agonist,RXFP1 antag,TRPV1 PAM
Cc1ccccc1NC(=O)CSc1nc2ccc(NC(=O)CCc3ccccc3)cc2s1,.,.,-11.6%,.,.,.
CCn1c(Cl)c(C=O)s/c1=N\S(=O)(=O)c1ccccc1,?,-26.1%,4.3%,9.7,-86.5*,1.1
Brc1ccc2c(c1)OCCOCCOc1cc(Br)ccc1OCCOCCOCCO2,-9.3%,50.1µM*,0.5%,2.1,-38.3,11.6
CC(C)CC1C(=O)N(Cc2cn(Cc3ccco3)nn2)CCS(=O)(=O)N1Cc1ccc(-c2cccc(N(C)C)c2)cc1 (stereo not given),-108.6%,.,.,.,4.8,.
CC(=O)OCCNc1cc(Sc2nc3ccccc3[nH]2)c2nonc2c1[N+](=O)[O-],?,?,4.6%,-4.1,-77.7*,14.2
Cc1nnc2ccc(-c3cccc(NC(=O)c4ccc(Cl)nc4)c3)nn12,7.5%,-14.4%,11.4%,2.0,-15.4,-2.6
C=CCOc1c(Cl)cc(CNc2ccc(C)c(Cl)c2)cc1OC,.,.,2.8%,-1.5,.,5.1
CC(C)NC(=O)CSc1nc(N)c(NC(=O)c2ccco2)c(=O)[nH]1,11.0%[15.4 µM],3.6%,-0.3%,1.2,-33.0,7.9
O=C(CN1C(=O)CCc2cc(S(=O)(=O)N3CCCCC3)ccc21)NCc1ccc(Cl)cc1,.,.,3.3%,.,.,.
CCN(CC)c1ccc2nc3c4ccccc4c(=O)cc-3oc2c1,23.2%,-1.8%,4.9%,3.7,2.0,-2.8
COC(=O)N/N=C(\CCC(=O)O)c1cccs1,1.6%[15.4 µM],6.5%,-0.8%,-2.9,5.1,-10.0
COc1ccc(CC(=O)Nc2cccc3ccccc23)cc1OC,17.0%[15.4 µM],-8.0%,-0.6%,89.0*,-5.6,-7.3
CCOc1cc(C(=O)N=c2sccn2C)ccc1OC(F)F,-28.1%,-4.3%,1.1%,4.3,0.8,0.4
Cc1cccc(-n2c(SCC(N)=O)nc3c(c2=O)C2(CCCC2)Cc2ccccc2-3)c1,10µM*,2.7%,28.9%,22.2,.,13.7
Cc1c(C(=O)/C=C/N(C)C)nnn1-c1ccc(Cl)cc1Cl,0.5%[15.4 µM],-1.1%,4.9%,-7.6,-64.0*,14.6
COc1ccc(OC)c(S(=O)(=O)N2CCC(C(=O)Nc3cccc(C)c3C)CC2)c1,?,-0.7%,4.0%,-3.5,19.7,0.8
O=C(NCC1CCN(c2ccc(S(=O)(=O)N3CCOCC3)cc2)CC1)Nc1ccccc1F,2.5%[15.4 µM],-11.5%,-0.7%,1.8,-2.7,-9.4
CCOC(=O)C(=CNc1ccccc1C)C(=O)OCC,35.4%,20µM*,2.6%,?,-15.2,2.5
COc1cc(C2c3c(-c4ccccc4O)n[nH]c3C(=O)N2CCO)ccc1OCC(C)C (stereo not given),.,.,-0.9%,.,-32.1,.
